This is an account of results in PubChem BioAssay (NCI).

Among the test systems are NCI-H23 lung; NCI-H226 lung; HOP-62 NSCLC; NCI-H460 lung; HOP-92 NSCLC; NCI-H522 lung; A549/ATCC NSCLC; 786-0 renal; COLO 205 colon.
What all share (assay): NCI-60 one-dose screen, 48 h (100 = growth as untreated, 0 = no growth, -100 = all killed)
Common to all, as to details: 10 µM

About 83,000 compounds went through this panel and 20% of them were active in at least one assay; those are over-represented in the sample as a whole.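 Single-dose data. Exposure time 48 hours. Values below 10 considered active.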 Values without a mark were called inactive. Active and inactive are the calls of the source.

For the compound `COc1ccc2nc(-c3ccc(Cl)cc3)cc(-c3nnc(SC/C(=N\O)c4ccccc4)n3-c3ccccc3)c2c1`, the growth was 92.9% in the assay with NCI-H23 lung; 82.5% in the assay on NCI-H226 lung; 109% in the assay on HOP-62 NSCLC; 86.9% with NCI-H460 lung; 95.4% in the assay with HOP-92 NSCLC; 82.7% with NCI-H522 lung. Also, the growth was 63.1% in the assay on A549/ATCC NSCLC, 88.1% with 786-0 renal and 98.7% in the assay on COLO 205 colon.
As to `COc1cc(-c2nn(-c3cccc(NC(=O)CCN4CCN(c5ccccc5)CC4)c3)cc2-c2ccncc2)ccc1Cl`, the growth in the assay with NCI-H23 lung was 24.5%; in the assay with NCI-H226 lung, 47.6%; with HOP-62 NSCLC it was 34.2%; in the assay with NCI-H460 lung, 6.87% (active); with HOP-92 NSCLC it was 4.23% (active); in the assay with NCI-H522 lung, 10.1%. The growth in the assay with A549/ATCC NSCLC was 15.9%; with 786-0 renal, 2.45% (active); with COLO 205 colon it was -36.9% (active).
Consider `CS(=O)(=O)c1nccc(-c2c(-c3cccc(OCCN4CCOCC4)c3)nc3sccn23)n1`, for which the growth with NCI-H23 lung was 90.3%; in the assay with NCI-H226 lung, 83.9%; with HOP-62 NSCLC, 76.9%; with NCI-H460 lung, 101%; in the assay with HOP-92 NSCLC, 27.9%; in the assay with NCI-H522 lung, -63.3% (active). For the same compound, the figures for the growth with A549/ATCC NSCLC, in the assay with 786-0 renal and with COLO 205 colon were 94.5%, 90.6% and 97.9%, respectively.
With `COc1cc(/C=C2\CCCC3=C2N=C2SC(C)=CN2C3c2cc(OC)c(OC)c(OC)c2)cc(OC)c1OC` (centres undefined), the growth in the assay on NCI-H23 lung is -30.4% (active); in the assay with NCI-H226 lung it was -56.7% (active); in the assay on HOP-62 NSCLC, -19.6% (active); with NCI-H460 lung, 1.37% (active); in the assay with HOP-92 NSCLC, 55.4%; in the assay with NCI-H522 lung, -21.8% (active). In addition, the growth in the assay with A549/ATCC NSCLC was -23.4% (active); in the assay with 786-0 renal, -18.1% (active); in the assay on COLO 205 colon, -71% (active).
Consider `COc1cc2ncnc(NC3CCC(O)CC3)c2cc1OC` (centres undefined), for which the growth in the assay with NCI-H23 lung is 91.2%; in the assay on NCI-H226 lung it was 92.7%; in the assay on HOP-62 NSCLC it was 99.2%; with NCI-H460 lung, 102%; with HOP-92 NSCLC, 89.7%; with NCI-H522 lung, 81.6%. Moreover, the results for the growth with A549/ATCC NSCLC, in the assay on 786-0 renal and with COLO 205 colon were 85.9%, 85.5% and 102%, respectively.
On to `Cc1n[nH]c(C)c1N=Nc1cccc2c1C(=O)c1ccccc1C2=O`, for which the growth was 84.7% in the assay on NCI-H23 lung; 87.4% in the assay on NCI-H226 lung; 96.9% in the assay on HOP-62 NSCLC; 96.5% in the assay on NCI-H460 lung; 92.6% in the assay on HOP-92 NSCLC; 86.7% in the assay with NCI-H522 lung. Further, the figures for the growth in the assay with A549/ATCC NSCLC, with 786-0 renal and with COLO 205 colon were 105%, 101% and 104%, respectively.
For `CC[C@@H](C(=O)[C@H](C)[C@H](O)[C@@H](C)[C@H]1O[C@H]([C@@H](CC)C(=O)N(CC)CC)CC[C@H]1C)C1O[C@]2(C=C[C@@H](O)[C@]3(CC[C@@](C)([C@H]4CC[C@](O)(CC)[C@H](C)O4)O3)O2)[C@H](C)C[C@@H]1C` (some centres undefined), the growth was 18.6% in the assay on NCI-H23 lung; 7.49% (active) in the assay on NCI-H226 lung; 16.7% in the assay with HOP-62 NSCLC; 12.5% in the assay on NCI-H460 lung; -26.2% (active) in the assay with HOP-92 NSCLC; 5.16% (active) with NCI-H522 lung. In addition, the growth with A549/ATCC NSCLC was 20.9%; in the assay on 786-0 renal it was 33.5%; with COLO 205 colon, -20.2% (active).
As to `COC1OC(COS(=O)OC)C(O)C(O)C1OS(=O)OC` (centres undefined), the growth with NCI-H23 lung was 101%; with NCI-H226 lung it was 95.7%; with HOP-62 NSCLC, 104%; with NCI-H460 lung it was 101%; in the assay with HOP-92 NSCLC, 108%; in the assay on NCI-H522 lung, 98.5%. The growth is 103% in the assay on A549/ATCC NSCLC, 106% with 786-0 renal and 110% in the assay with COLO 205 colon.
Take `C=CCn1c(SCC(=O)Nc2ccc(C(=O)/C=C/c3cc(OC)c(OC)c(OC)c3)cc2)nnc1-c1cc(-c2ccc(Cl)cc2)nc2ccccc12`: the growth was 88.7% in the assay on NCI-H23 lung; 89.1% in the assay on NCI-H226 lung; 97.5% with HOP-62 NSCLC; 93.1% in the assay on NCI-H460 lung; 83% in the assay on HOP-92 NSCLC; 83.1% in the assay on NCI-H522 lung. Besides, the growth with A549/ATCC NSCLC was 96.7%; with 786-0 renal, 74.2%; with COLO 205 colon, 115%.
As to `CN(C)CCOc1ccccc1NC1=C(Cl)C(=O)C(Nc2ccccc2OCCN(C)C)=C(Cl)C1=O`, the growth with NCI-H23 lung is 64.1%; with NCI-H226 lung, 93.9%; in the assay with HOP-62 NSCLC, 110%; with NCI-H460 lung it was 99.2%; in the assay on HOP-92 NSCLC, 59.9%; in the assay on NCI-H522 lung, -53.3% (active). The growth with A549/ATCC NSCLC was 84.7%; in the assay on 786-0 renal, 74.8%; in the assay with COLO 205 colon it was -62% (active).
As to `CCN(CC)CCOc1ccc2c(c1O)C(=O)c1ccccc1C2=O`, the growth was 82.4% with NCI-H23 lung; 86.2% in the assay with NCI-H226 lung; 73.3% with HOP-62 NSCLC; 84.5% with NCI-H460 lung; 75.3% in the assay on HOP-92 NSCLC; 82.6% with NCI-H522 lung. The growth with A549/ATCC NSCLC is 78.6%; in the assay with 786-0 renal, 80.1%; with COLO 205 colon, 46.6%.
For `O=C1/C=C/[C@@H](O)[C@@H]2C[C@@H](O)C[C@H]2/C=C/CCC[C@H](CCc2ccc(NC(=S)Nc3ccc4c(c3)C(=O)OC43c4ccc(O)cc4Oc4cc(O)ccc43)cc2)O1`, the growth is 4.65% (active) with NCI-H23 lung; 17.4% in the assay with NCI-H226 lung; 25% with HOP-62 NSCLC; 15.4% with NCI-H460 lung; -4.85% (active) in the assay on HOP-92 NSCLC; -31% (active) in the assay on NCI-H522 lung. In the assay with A549/ATCC NSCLC, the growth is 17.3%.
Consider `CC[C@@H](C(=O)[C@H](C)[C@H](O)[C@@H](C)[C@H]1O[C@H]([C@@H](CC)C(=O)O)CC[C@H]1C)C1O[C@]2(C=C[C@@H](O)[C@]3(CC[C@@](C)([C@H]4CC[C@](O)(CC)[C@H](C)O4)O3)O2)[C@H](C)C[C@@H]1C` (some centres undefined), for which the growth is 13.4% in the assay with NCI-H23 lung; 21.4% in the assay with NCI-H226 lung; 36.9% with HOP-62 NSCLC; 11.4% in the assay on NCI-H460 lung; 24% in the assay with HOP-92 NSCLC; -4.35% (active) in the assay with NCI-H522 lung. In addition, the growth in the assay on A549/ATCC NSCLC was 20.8%; in the assay with 786-0 renal, 27.1%; in the assay with COLO 205 colon, 8.73% (active).
As to `CS(=O)(=O)c1nccc(-c2c(-c3ccc(OCCc4ccccc4)cc3)nc3sccn23)n1`, the growth is 91.8% with NCI-H23 lung; 44.8% with NCI-H226 lung; 104% in the assay with HOP-62 NSCLC; 101% in the assay on NCI-H460 lung; 75.8% in the assay with HOP-92 NSCLC; 94% with NCI-H522 lung. Moreover, the growth with A549/ATCC NSCLC is 101%; with 786-0 renal, 99.3%; with COLO 205 colon, 115%.
